Among all 48,000 compounds or so, about 13,000 (27%) showed an effect of 50% or more. This is one part of the list.
Test system: Wolbachia pipientis
Assay: Anti-Wolbachia Cell-Based Screen
Assay type: functional
Set-up: scale not given: in the data most compounds retested in dose-response had high values
Settings: 5 µM

| Structure (SMILES) | Percent Effect [%] |
| --- | --- |
| Cc1cncc(C2CCCN(C(=O)c3cccn3C)C2)n1 (stereo not drawn) | 5.721 |
| O=C(COCCc1ccccc1)N1CCCC(n2cccn2)C1 (stereo not drawn) | 5.674 |
| CC(C)C(=O)N1CCCC2(CC(C(=O)NCc3cccnc3)=NO2)C1.O=C(O)C(F)(F)F (stereo not drawn) | -6.89 |
| COCc1cn(C2CCN(CCC(C)c3ccccc3)CC2)nn1 (stereo not drawn) | 99.11 |
| COc1cc(CN2CCC3(CC(Nc4ccncn4)C3)C2)cc(OC)c1 (stereo not drawn) | 125.9 |
| CN(C(=O)c1ccc(OCC(F)F)nc1)c1ccc2c(c1)CCO2 | 2.001 |
| Cc1cccc(NC(=O)NCCCn2nc3ccccn3c2=O)c1C | -5.568 |
| CCN(CC(=O)NC)S(=O)(=O)N1CCCCCC1 | -4.569 |
| Cc1cc(NC(=O)NCCc2cccs2)n(C)n1 | -8.078 |
| CC(C)N(C(=O)Cn1nc2n(c1=O)CCCCC2)C1CCC1 | 81.53 |
| Cc1nc(N)sc1C(=O)N1CCC(C(O)Cc2ccccc2)CC1 (stereo not drawn) | 104.4 |
| COCCN1C(=O)C2(CCC(C(=O)Nc3ccc(C)cc3)CC2)N=C1C (stereo not drawn) | -12.68 |
| O=C(O)C(F)(F)F.c1ccn(Cc2noc3c2CN(Cc2ccsc2)CC3)c1 | -2.985 |
| CCC(=O)N(C)Cc1cccc(OC(C)C)c1 | -5.096 |
| Cc1ccc(C)c2c1NC(=O)C2CC(=O)O (stereo not drawn) | 5.742 |
| COc1ccc(N2CCN(C(=O)OC(C)(C)C)C(C(=O)O)C2)cc1 (stereo not drawn) | 126.2 |
| O=C(CCc1nccs1)N1CCN(c2ccccn2)CC1 | 104.9 |
| COCc1ncn2c1CN(C(=O)Nc1ccccc1)CC2 | 105.1 |
| CSCCC(NC(=O)c1ccc2ccccc2n1)C(=O)N(C)C (stereo not drawn) | -7.928 |
| CC(c1ccccc1)N(C)C(=O)CN1CCN(c2cnccn2)CC1 (stereo not drawn) | -4.354 |
| Cc1ccc(CN2CCCC(c3nnc(CN4CCCCC4)n3C)C2)s1 (stereo not drawn) | 9.152 |
| CN1CCN(Cc2cn3c(n2)CN(C(=O)c2ccco2)CC3)CC1 | -12.05 |
| CCc1ncnc2c1CCN(C(=O)N1CCCC1)CC2 | 16.14 |
| Cc1nn(C)c2nc(N3CCCC3c3nccs3)sc12 (stereo not drawn) | 105.7 |
| Cc1csc(C2CCCCN2C(=O)CCCn2cccn2)n1 (stereo not drawn) | -9.362 |

| Structure (SMILES) | Percent Effect [%] |
| --- | --- |
| Cc1cc(C)n(CC2CCCN2C(=O)c2c[nH]c(=O)c(Cl)c2)n1 (stereo not drawn) | 130 |
| O=C(C1CC1)N1CCC(c2nc(-c3ccccc3)n[nH]2)CC1 | -8.829 |
| NC(=O)c1ccccc1-n1cc(-c2cccc(C(=O)O)c2)cn1 | 8.053 |
| CCCn1ncc(CN2C[C@@H]3CCCN3C[C@@H]2Cc2ccccc2)c1C | 119.2 |
| N#Cc1ccnc(N2CCN(C(=O)NC3CCS(=O)(=O)C3)CC2)c1 (stereo not drawn) | 5.841 |
| CCN1CC(O)CN(C(=O)c2cccc(C(F)(F)F)c2)CC1=O (stereo not drawn) | 106.7 |
| CCOCC(=O)NCc1cc(C2CC2)n(C2CCCC2)n1 | 2.551 |
| O=C(CN1CCCCC1C1OCCO1)Nc1ccc(F)c(F)c1 (stereo not drawn) | -7.301 |
| Cc1nccc(-c2ccccc2)c1C(=O)N1CC[C@](C)(O)C(C)(C)C1 | -0.4275 |
| Cc1cc(C(F)(F)F)cc(=O)n1Cc1nc(C(C)C)no1 | 99.71 |
| COCCN(Cc1ccccc1)Cc1nc(-c2ccsc2)no1 | 2.788 |
| CCOc1ccc(C(=O)N2CCN(c3nccn3C)CC2)cc1.Cl | 123.5 |
| CCNc1nc(-c2cccnc2)c(-c2ccnc(NCCO)n2)s1 | 103.5 |
| O=C(O)COc1ccc(Cl)cc1CN1CCC2(CCOCC2)CC1 | 5.352 |
| CCc1ncc(C(=O)N(CCOC)Cc2nccs2)cn1 | -17.92 |
| Cc1cc(NC(=O)N2CCN(C)CC2C)n(Cc2ccccc2)n1 (stereo not drawn) | -3.69 |
| COC(=O)CC1C(=O)NCCN1c1nc2c(s1)c(C)nn2C (stereo not drawn) | -2.847 |
| COc1ccc(C2(C(=O)NCc3c(C)ncc4c3CCNC4)CC2)cc1 | -10.04 |
| Cn1cc(C(=O)O)c(-c2ccc(F)cc2F)n1 | -6.689 |
| CN1C(=O)CC(c2ccccc2)C12CCN(c1ncccn1)CC2 (stereo not drawn) | -22.26 |
| COc1nc(C)c(C(=O)N(C)Cc2nc(-c3ccccn3)no2)s1 | 6.707 |
| O=C1CCSCC(C(=O)N2CCN(C3CCCCC3)CC2)N1 (stereo not drawn) | 2.707 |
| CC(C)NC(=O)CN(C)C1CCN(c2cnc3ccccc3n2)CC1 | -13.33 |
| CC(=O)N1CCC(=O)N(C2CCCC2)Cc2ccccc21 | 106.7 |
| CC(C(=O)N1CCc2ccccc2C1)N(C)Cc1cscn1 (stereo not drawn) | -9.272 |

| Structure (SMILES) | Percent Effect [%] |
| --- | --- |
| CC(CNC(=O)c1nc(N2CCOCC2)ncc1Cl)c1ccccc1 (stereo not drawn) | -18.26 |
| CS(=O)(=O)c1cccc(S(=O)(=O)NC(=O)CC2CCCC2)c1 | -23.12 |
| CCCc1cc(NCCn2cccn2)n2ncnc2n1 | -13 |
| COc1ccc(-c2nc(CN3CCOCS3(=O)=O)c(C)o2)cc1 | 1.396 |
| CCn1[nH]c(C)c2c(C(F)(F)F)cc(=O)nc1-2 | -15.52 |
| CC(C)(C)C(O)CCNC(=O)c1ccc(F)cc1Cl (stereo not drawn) | 15.76 |
| Cc1cnc(CN2CCCC(c3cc(C(F)(F)F)[nH]n3)C2)cn1 (stereo not drawn) | -5.55 |
| CCCNC(=O)CNc1cc(C(=O)NCC(F)(F)F)cc(F)c1C | -0.1534 |
| CCC1CCCCN1C(=O)c1ccc2[nH]nnc2c1 (stereo not drawn) | 1.78 |
| Cc1ccccc1-c1cncc(C2CCN(CCO)CC2)n1 | 122.1 |
| O=C1CC2(CCCCC2)CC(=O)N1CC(O)COCc1ccc(Cl)cc1 (stereo not drawn) | -11.1 |
| Cc1noc(CN2CCN(c3cncc(Cl)n3)CC2)n1 | 120 |
| Cc1noc(NCc2ccc(F)cc2)n1 | 5.861 |
| O=C(NC1CCCN(CCc2ccccc2)C1)c1ccccn1 (stereo not drawn) | 90.98 |
| COc1ccnc(CN2CCC=C(C(C)NC(C)=O)C2)c1OC (stereo not drawn) | -37.4 |
| CC(C)NC(=O)c1cc(Br)cc(S(=O)(=O)N2CCOCC2)c1F | -9.649 |
| CN(C)C(=O)c1cccc(CCNS(=O)(=O)c2ccccc2)c1 | 19.97 |
| CCCN1CCc2nc(SCc3ccccc3F)[nH]c(=O)c2C1 | 16.02 |
| CNC(=O)Cc1csc(NC(=O)C2CSCCC(=O)N2)n1 (stereo not drawn) | 9.778 |
| C1CC1c1nsc(N2CCN(C3CC3)CC2)n1 | -1.801 |
| CCCC1(CO)CCCN(C(=O)CN2CCN(CC)CC2)C1 (stereo not drawn) | 98.5 |
| CC(C)N1CCO[C@H]2CN(C(=O)c3ccoc3)C[C@H]21.O=C(O)C(F)(F)F | -10.4 |
| COC(=O)c1ccc(CN(C(C)C)C(C)C)o1.Cl | -10.72 |
